# Test results as given in PubChem BioAssay (NCI).
# The panel holds about 83,000 compounds, 20% with a hit somewhere; the sample as a whole holds those more often.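 Each cell line was grown in a 96-well plate and treated with one concentration of compound for 48 hours. Values below 10 were considered active.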 Unmarked numbers belong to inactive results. The source made the active and inactive calls.
# Key:
# Assay in all cases: NCI-60 one-dose screen, 48 h (100 = growth as untreated, 0 = no growth, -100 = all killed)
# DU-145 prostate = conditions: 10 µM unless noted
# K-562 leukemia = conditions: 10 µM unless noted
# MALME-3M melanoma = conditions: 10 µM unless noted
# MDA-MB-231 breast = conditions: 10 µM unless noted
# RXF 393 renal = conditions: 10 µM unless noted
# SF-268 CNS = conditions: 10 µM unless noted
# SF-295 CNS = conditions: 10 µM unless noted
# SF-539 CNS = conditions: 10 µM unless noted
# UACC-257 melanoma = conditions: 10 µM unless noted
# M14 melanoma = conditions: 10 µM unless noted
# HCT-15 colon = conditions: 10 µM unless noted
# HT29 colon = conditions: 10 µM unless noted
# SNB-75 CNS = conditions: 10 µM unless noted
# SNB-19 CNS = conditions: 10 µM unless noted
# U251 CNS = conditions: 10 µM unless noted
# PC-3 prostate = conditions: 10 µM unless noted
# SK-MEL-5 melanoma = conditions: 10 µM unless noted
# UACC-62 melanoma = conditions: 10 µM unless noted
# SK-MEL-28 melanoma = conditions: 10 µM unless noted
# LOX IMVI melanoma = conditions: 10 µM
SMILES,growth (DU-145 prostate),growth (K-562 leukemia),growth (MALME-3M melanoma),growth (MDA-MB-231 breast),growth (RXF 393 renal),growth (SF-268 CNS),growth (SF-295 CNS),growth (SF-539 CNS),growth (UACC-257 melanoma),growth (M14 melanoma),growth (HCT-15 colon),growth (HT29 colon),growth (SNB-75 CNS),growth (SNB-19 CNS),growth (U251 CNS),growth (PC-3 prostate),growth (SK-MEL-5 melanoma),growth (UACC-62 melanoma),growth (SK-MEL-28 melanoma),growth (LOX IMVI melanoma)
CCC12OC(COc3ccccc3)CN1CCN2c1ccccc1 (configuration not stated),106% [100 µM],93.1% [100 µM],98.4% [100 µM],88.8% [100 µM],99.9% [100 µM],92.2% [100 µM],105% [100 µM],95.9% [100 µM],95.8% [100 µM],103% [100 µM],105% [100 µM],111% [100 µM],84.4% [100 µM],96.9% [100 µM],101% [100 µM],102% [100 µM],104% [100 µM],89.5% [100 µM],103% [100 µM],
N#Cc1ccc(OC(=O)Nc2c(Cl)cc(Cl)cc2Cl)cc1,111%,101%,95%,101%,125%,112%,108%,91.7%,97.7%,112%,107%,104%,127%,99.5%,104%,99.5%,97.2%,102%,104%,
S=C(NCc1ccccc1)N1CCC(CCCC2CCN(C(=S)NCc3ccccc3)CC2)CC1,105%,69.9%,104%,99.2%,107%,93%,97.7%,99.1%,100%,100%,99.8%,95.9%,101%,94.5%,98.3%,89.5%,58.8%,79.1%,119%,
CC(=O)N(CCCCCCN(C(C)=O)C(C)=O)C(C)=O,106% [100 µM],102% [100 µM],107% [100 µM],98% [100 µM],112% [100 µM],104% [100 µM],110% [100 µM],98.3% [100 µM],95.1% [100 µM],105% [100 µM],107% [100 µM],114% [100 µM],87.9% [100 µM],99.2% [100 µM],107% [100 µM],104% [100 µM],104% [100 µM],97% [100 µM],105% [100 µM],
Cc1ccc(Cc2ccc(C)cc2)cc1,107%,101%,86.9%,123%,99%,106%,101%,106%,93.3%,99.6%,101%,105%,101%,109%,101%,100%,101%,104%,107%,99.4%
C=CCc1cc(OC)c(O)c(OC)c1,107%,119%,95.1%,104%,119%,97%,97.3%,92.1%,101%,101%,98.7%,99.7%,90.9%,109%,97.2%,95.4%,99.8%,103%,108%,101%
O=S(=O)(O)c1cccc2cccnc12,120%,107%,112%,120%,124%,95.1%,109%,109%,103%,106%,117%,122%,98.2%,106%,113%,86.8%,107%,109%,97.3%,107%
CC(=O)OCC1CCC(COC(C)=O)CC1 (configuration not stated),102%,104%,104%,119%,106%,95.1%,99%,104%,82.9%,111%,95%,68.6%,87.4%,109%,105%,111%,103%,97.7%,102%,94%
C1Cc2onc(-c3noc4c3CCC4)c2C1,115%,109%,108%,116%,134%,110%,104%,108%,110%,110%,105%,104%,116%,98.8%,106%,103%,102%,96.5%,111%,
Oc1cccnc1CN1CCCC1,113%,99.5%,107%,105%,116%,104%,113%,102%,98.3%,112%,95.3%,108%,96.1%,104%,94.8%,89.7%,99.8%,102%,107%,96.6%
CC(=O)NC(CCc1ccc(Cl)c(Cl)c1)c1cccc(O)c(=O)c1 (configuration not stated),16.6%,11.2%,-17.9% (active),28.3%,18.6%,8.61% (active),-22.2% (active),2.57% (active),-11% (active),-44.2% (active),29.9%,27.6%,18.7%,23.7%,13.7%,38.9%,-31.8% (active),-57.7% (active),19.5%,-2.69% (active)
O=C(NCc1ccco1)Nc1cccc2c(NC(=O)NCc3ccco3)cccc12,53% [100 µM],32.9% [100 µM],111% [100 µM],97.9% [100 µM],117% [100 µM],96.3% [100 µM],84.1% [100 µM],30.2% [100 µM],112% [100 µM],66.3% [100 µM],99.2% [100 µM],55.2% [100 µM],49.7% [100 µM],52.6% [100 µM],64.8% [100 µM],42.9% [100 µM],90% [100 µM],96.6% [100 µM],91.3% [100 µM],
Cc1cc(NC(=O)c2ccccc2)c(Cl)cc1N,126%,98.8%,103%,96%,124%,114%,94%,95.5%,100%,95.8%,100%,102%,100%,93.9%,102%,108%,97.5%,89.8%,124%,97.6%
CN(C)CCOC(=O)Nc1ccc(Cc2ccc(NC(=O)OCCN(C)C)cc2)cc1,86.3% [100 µM],-30.1% [100 µM] (active),69.1% [100 µM],65.8% [100 µM],32.2% [100 µM],90.3% [100 µM],87.6% [100 µM],-66.5% [100 µM] (active),-61.6% [100 µM] (active),-38.6% [100 µM] (active),63.1% [100 µM],14.5% [100 µM],89% [100 µM],99.6% [100 µM],69.4% [100 µM],60.5% [100 µM],54.8% [100 µM],1.99% [100 µM] (active),18.7% [100 µM],
O=S(=O)(OCCOS(=O)(=O)c1ccccc1)c1ccccc1,100%,96.4%,86%,111%,96%,92.6%,102%,102%,97.2%,92.3%,91.9%,92.2%,93.6%,104%,92.6%,94.4%,93.6%,95.4%,112%,91.7%
CC1CN(CCO)CC(C)O1 (configuration not stated),107%,98.9%,99.7%,101%,132%,99.7%,104%,98.4%,105%,108%,102%,114%,96.5%,102%,102%,104%,102%,94.1%,104%,
